From PubChem
The list is not random: actives were taken first. Their share in the collection is about 2.8%.
SMARCA2 activ – SMARCA2 (BRM) function activators, primary screen, cell-based, luminescence, high throughput. AID 652017, 2013. 370,000 tested, 1% active. activation, % at 9.1 µM. MG213 cells, MMTV-luciferase reporter, dexamethasone, overnight; in the data active means activation above about 7.8%;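 further: 0% = vehicle wells and 100% = reference activator wells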
proKLK7 act – proKLK7 zymogen activators, primary screen, biochemical, fluorescence intensity; 370,000 tested, 0.9% active; activation, % at 7 µM; Kallikrein-7 (Homo sapiens), P49862; purified proKLK7, EDANS-DABCYL substrate fluorescence; 100% is mature enzyme control, 0% vehicle;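 active means activation above the mean of all tested compounds plus 3 SD, computed per campaign excluding outliers beyond control limits, cut at about 13% in these data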
Target sequence (P49862 whole entry, looked up): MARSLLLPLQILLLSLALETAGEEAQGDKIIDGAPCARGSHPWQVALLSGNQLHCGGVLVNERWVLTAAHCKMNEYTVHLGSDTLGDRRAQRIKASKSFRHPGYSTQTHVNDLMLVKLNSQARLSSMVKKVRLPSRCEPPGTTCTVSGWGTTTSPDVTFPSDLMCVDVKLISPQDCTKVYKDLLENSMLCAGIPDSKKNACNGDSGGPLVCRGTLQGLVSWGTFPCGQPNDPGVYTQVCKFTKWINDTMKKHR
MsrA act – bovine MsrA enzyme activators, primary screen, biochemical, absorbance, HTS | Methionine sulfoxide reductase A (Bos taurus) | purified bovine MsrA, absorbance read-out | activation, % at 10.6 µM | 360,000 tested, 0.3% active | AID 602163, 2012; in the data active means activation above about 7.5%;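 further: 0% = vehicle and 100% = reference activator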
MsrA inhibitor – bovine MsrA enzyme inhibitors, primary screen, biochemical, absorbance, HTS; 360,000 tested, 0.75% active; inhibition, % at 15.5 µM; AID 651718, 2012; purified bovine MsrA, absorbance read-out; in the data active means inhibition above about 4.5%;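 further: 0% = vehicle wells with enzyme and 100% = reference inhibitor wells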
SMARCA2 conf – SMARCA2 (BRM) function activators, confirmation, cell-based, luminescence, triplicate; MG213 cells, MMTV-luciferase with dexamethasone, overnight; MG213 cells expressing E1A, Rb sequestered; DMSO wells 0%, reference activator 100%; activation, % at 9.1 µM; 3,500 tested, 30% active; AID 652260, 2013; shares compounds with SMARCA2 activ;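 active means activation above its plate's cutoff, the mean activation of tested wells plus 3 SD, cut at about 7.9% in these data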
VP16 Luc act – GAL4-VP16 luciferase reporter activation, counter-screen for SMARCA2 (BRM) activator project, cell-based, pG5luc, luminescence, high throughput; 3,500 tested, 41% active; shares compounds with SMARCA2 activ; HEK293 GAL4-VP16 pG5luc reporter; scaled: DMSO wells 0%, SAHA wells 100%; activation, % at 9.1 µM;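 active means activation above the solvent-only control well mean plus 3 SD, averaged across control plates, cut at about 5.2% in these data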
* hit, by the source's call; x = no result shown.

SMILES	SMARCA2 activ	proKLK7 act	MsrA act	MsrA inhibitor	SMARCA2 conf	VP16 Luc act
CC1(C(=O)NS(=O)(=O)c2cccs2)CCN1C(=O)CC1CC1 (stereo not given)	0	-1	-5	1	x	x
CCOC(=O)C(Nc1ccc2ccccc2c1)C(=O)OCC	8.3*	1	2	0	7.9*	2
Cn1c(=O)c2cc(S(=O)(=O)N3CCN(Cc4ccccc4)CC3)ccc2n(C)c1=O	-4	0	x	x	x	x
O=C(CSc1nnc(-c2cnccn2)n1-c1ccccc1)Nc1ccc2cn[nH]c2c1	8.7*	0	x	x	3	-1
C[C@H]1C2CC(OC(=O)NCc3ccc(Cl)cc3)C(C2)[C@H]2CCCCN21 (stereo not given in full)	-2	1	x	x	x	x
CCOC(=O)[C@]12CCCCC/C=C\1N(CCc1ccc(Cl)cc1)C(=O)[C@H]2CC(=O)NCCCOC	-1	1	x	x	x	x
COc1ccc(NC(=O)COC(=O)c2ccc(N3CCCC3=O)cc2)cc1	-2	0	0	0	x	x
O=C(NC1CCCC1)[C@@H]1CCCN1C(=O)[C@@H](NC(=O)N1CCOCC1)c1ccccc1	0	0	x	0	x	x
O=C(Cn1c(=O)oc2ccccc21)Nc1cccc(Cl)c1	-4	0	-10	1	x	x
CCOC(=O)/C=C1\CC(C(=O)OCC)Oc2c(OC)cccc21 (stereo not given)	9.6*	1	-2	0	-3	1
O=c1c2ccccc2nc2n1CCc1c-2[nH]c2ccccc12	16*	1	-4	1	8.4*	9.3*
COc1cc(SC)ccc1C(=O)OCC(=O)N1CCN(C(C)=O)CC1	-1	0	-2	0	x	x
C[N+]1=C(/C=C/Nc2ccccc2Cl)C(C)(C)c2ccccc21	-5	0	-4	3	x	x
Nc1ncnc(Sc2ncccn2)c1[N+](=O)[O-]	18*	0	0	3	-13	2
CCN(CC)CCCNc1nc2ccccc2c2[nH]c3ccc(OC)cc3c12	54*	7	0	4	-15	-1
COc1ccc(C(=O)NC2CCCCC2)cc1S(=O)(=O)N1CCOCC1	15*	0	-2	1	-2	-1
COc1ccc(N2CC(=O)N(c3ccccc3)C2=S)cc1	11*	0	0	-1	8.7*	1
Cc1cc(NC(=O)c2ccco2)ncc1NC(=O)Cc1ccccc1	11*	0	-5	0	12*	3
O=C(CN1CCNCC1)N1CCOCC1	x	x	-3	x	x	x
C[C@@H]1ON(C)[C@H]2C[C@H]3c4[nH]c5c(-c6ccccc6F)cccc5c4CCN3C[C@@H]12	-6	3	x	x	x	x
CC1CCc2c(sc(/N=C/c3cccnc3)c2C(N)=O)C1 (stereo not given)	-2	0	0	0	x	x
O=C(CSc1nnc(-c2ccco2)o1)c1ccccc1Cl	9.3*	0	-1	0	6	1
Cc1nc(NC(=O)/C=C/c2ccco2)sc1C	10*	1	-11	3	7	7.6*
O=C1NC(=O)C([N+](=O)[O-])=C(O)C1=O	3	0	-2	1	x	x
CSc1ncc(OCc2ccccc2)c(=O)[nH]1	10*	0	-5	-1	0	0
SMILES	SMARCA2 activ	proKLK7 act	MsrA act	MsrA inhibitor	SMARCA2 conf	VP16 Luc act
COc1ccc2c(CCNC(=O)c3ccco3)c[nH]c2c1	9.6*	0	-8	0	3	1
Brc1cccc(Nc2nc(-c3cccnc3)cs2)c1	8.6*	0	-2	1	7	6.0*
O=C(C=Cc1ccc(OCc2ccccc2)cc1)c1c(F)cccc1F	10*	0	x	1	9.9*	1
O=C(Nc1ccc(-c2nc3ccccc3[nH]2)cc1)C1CCCN(Cc2ccn[nH]2)C1 (stereo not given)	18*	0	0	1	7	5
Cc1cccc(NC(=O)CCc2ccccc2)c1	9.2*	0	-3	0	5	2
Cc1cccc(OCC(=O)O/N=C(\N)c2ccccn2)c1C	9.2*	0	-2	0	10*	7.0*
O=C1CC(N2CCOCC2)=NC(=O)N1c1ccc(Br)cc1	-1	-1	x	x	x	x
O=C(NCc1ccco1)c1ccc(-c2cccc(Cl)c2)o1	9.6*	0	-2	0	13*	5.3*
COC(=O)C1=C(C)N(Cc2cccc(C(F)(F)F)c2)C(=NCc2ccc3c(c2)OCO3)NC1c1ccc(F)cc1 (stereo not given)	-6	0	x	-1	x	x
COC(=O)C1CN(Cc2cn(Cc3ccc(F)cc3)nn2)CCS(=O)(=O)N1Cc1ccc(C)cc1 (stereo not given)	-4	0	x	x	x	x
CN1CCCCC(NC(=O)c2ccc(Cl)cc2Cl)C1=O (stereo not given)	1	1	x	1	x	x
O=C(Nc1cccc(Cl)c1)Nc1sccc1-c1nc2ccccc2s1	-2	-239	-4	1	x	x
O=C(NC1CCCC1)C1C(c2ccc(C(F)(F)F)cc2)=Nc2ccccc2N1C(=O)c1ccccc1 (stereo not given)	13*	-1	x	1	4	5.8*
Cc1cc(NC(=O)c2ccccc2[N+](=O)[O-])ccc1Br	8.2*	0	-16	1	13*	6.3*
O=C(Nc1cccc([N+](=O)[O-])c1)NC1CCCCN(Cc2ccc(Cl)cc2)C1=O (stereo not given)	-4	1	x	x	x	x
CNC(=S)NNC(=O)c1sccc1OCc1cccc(C(F)(F)F)c1	-1	-1	-1	0	x	x
CCSc1nnc(CCNC(=O)OC(C)(C)C)o1	9.5*	-1	-5	0	-2	0
CC(C)(C)Cc1c(-c2cccc(Cl)c2)nc2ccc(Cl)cn12	0	0	-1	1	x	x
COc1ccc(NC(=S)N(CCc2c(C)[nH]c3ccccc23)Cc2cccnc2)cc1	9.1*	0	-11	0	-2	0
CC(C)Oc1ccc(C(=O)NCC(=O)N2CCN(S(=O)(=O)/C=C/c3ccccc3)CC2)cc1	-3	0	-5	-1	x	x
O=C(Nc1ccccc1C(F)(F)F)OC1CCC12CCC(c1ccccc1)CC2 (stereo not given)	-3	0	x	x	x	x
Cc1ccc(-c2nnc(SCC(=O)Nc3ccc(Oc4ccccc4)cc3)n2-c2ccc(Cl)cc2)cc1	-5	0	x	x	x	x
C=C(C)Cn1c(SCC(=O)N/N=C(\C)c2ccc([N+](=O)[O-])cc2)nnc1-c1ccc(Br)cc1	-7	0	x	x	x	x
COc1ccccc1C(=O)N1CCN(C(=O)[C@H]2O[C@@H](n3ccc(=O)[nH]c3=O)[C@H](O)[C@@H]2O)CC1	4	0	-3	0	x	x
CC(=O)N/C(N)=N/c1nc2cc(C)ccc2o1	8.9*	0	-1	0	6	9.6*
N#Cc1ccccc1OCC(=O)Nc1ccc2c(c1)OCCO2	8.5*	0	-1	-1	4	6.3*
O=C(c1cccs1)N1CCN(Cc2nc(-c3ccccc3)no2)CC1	-2	1	-1	-2	x	x
O=C(CSc1ncnc2c1oc1ccccc12)c1cccs1	1	0	-4	1	x	x
